From PubChem BioAssay
In the library only some 18% were active in any assay of this set; here they are far more common.
CtBP-E1A inh – CtBP/E1A binding inhibition | AlphaScreen GST-E1A/His-CtBP binding, 1536-well; active compounds read low | activity change, % (no concentration beside the values) | actives 0.49% (n = 340,000) | AID 651724; in the data active means activity change below about -65%; inconclusive means mostly about -30% to -63%
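In 5 uL wells, 23 nL compound meets equimolar GST-E1A and His-CtBP (5X stock 125 nM each) for 2 h, 37 °C. Beads (5X, 50 ug/mL) then 1 h, 37 °C, dark.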
DT40 TDP1 no CPT – qHTS for Inhibitors of human tyrosyl-DNA phosphodiesterase 1 (TDP1): qHTS in cells in absence of CPT; actives 15% (n = 420,000); DT40 Tdp1-/- hTDP1 cells, no CPT, ATP luminescence, 48 h; Potency, µM (top dose mostly 46.2 µM), usual class: inhibitors; further: nearly all actives have a fitted effect of over 55% in size
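Chicken DT40 Tdp1-/- cells stably complemented with human TDP1 were seeded at 400 cells/well with DMSO in place of 20 nM camptothecin. After compound pinning, cells grew at least 48 hr at 37 °C; viability read by CellTiter-Glo luminescence.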
DT40 TDP1 CPT – DT40-hTDP1 cell growth loss with CPT; chicken DT40 Tdp1-/-;hTDP1 cells + 20 nM CPT, ATP luminescence, 48 h; Potency, µM (highest dose often 46.2 µM), actives largely listed as inhibitors; actives 12% (n = 420,000); AID 686979; further: nearly all actives have a fitted effect of over 55% in size
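Chicken DT40 Tdp1-/- cells stably complemented with human TDP1 were seeded at 400 cells/well in medium containing 20 nM camptothecin, exposed to pin-transferred compounds, and grown at 37 °C for at least 48 hr. Viability was read as ATP luminescence.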
TDP1 block – blocks human tyrosyl-DNA phosphodiesterase 1. Q9NUW8. recombinant TDP1, AlphaScreen DNA substrate cleavage. Potency, µM (highest dose often 130 µM), most hits filed as inhibitors. actives 0.28% (n = 350,000); further: nearly all actives have a fitted effect of over 40% in size
Target sequence (Q9NUW8 whole entry, looked up): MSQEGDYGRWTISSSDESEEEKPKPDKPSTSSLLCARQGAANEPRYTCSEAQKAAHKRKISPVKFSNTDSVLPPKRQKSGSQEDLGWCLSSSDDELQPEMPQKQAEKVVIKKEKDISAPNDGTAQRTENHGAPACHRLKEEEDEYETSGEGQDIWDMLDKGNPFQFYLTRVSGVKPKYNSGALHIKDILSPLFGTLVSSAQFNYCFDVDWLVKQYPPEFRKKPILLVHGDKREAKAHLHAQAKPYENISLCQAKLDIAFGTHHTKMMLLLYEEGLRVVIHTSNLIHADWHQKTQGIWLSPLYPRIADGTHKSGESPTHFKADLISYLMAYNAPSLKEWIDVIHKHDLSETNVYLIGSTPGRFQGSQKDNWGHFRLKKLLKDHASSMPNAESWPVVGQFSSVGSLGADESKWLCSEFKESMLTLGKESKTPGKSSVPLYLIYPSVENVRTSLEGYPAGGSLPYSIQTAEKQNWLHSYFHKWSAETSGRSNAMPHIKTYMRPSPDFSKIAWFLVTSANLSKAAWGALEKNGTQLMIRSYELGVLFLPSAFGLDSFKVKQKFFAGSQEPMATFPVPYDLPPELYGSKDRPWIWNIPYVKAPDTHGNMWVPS
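Steps: enzyme plus compound, 15 min RT; add biotin/phosphotyrosine-FITC oligonucleotide (15 nM final), react 5 min; add donor/acceptor beads (10 ug/ml final), 10 min; read AlphaScreen. Tdp1 at 1 nM final.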
Six1-Eya2 blk – blocks human Six1 binding to Eya2 | Q15475+O00167 | activity change, % (no concentration beside the values) | AlphaScreen GST-Six1/His-Eya2 binding, biochemical; active compounds read low | actives 0.56% (n = 360,000); in the data active means activity change below about -65%; inconclusive means mostly about -30% to -63%
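AlphaScreen luminescence read after one hour at 37 °C in darkness. Pin-transferred compounds met GST-Six1 and His-Eya2 protein (5X stock 250 nM/500 nM) plus glutathione donor and Ni-chelate acceptor beads (5X, 50 ug/mL).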
IL1B secr inh – inhibitors of inflammasome signaling (IL-1 beta secretion). actives 4.7% (n = 360,000). activity change, % at 57.5 µM. THP-1 LPS/ATP IL-1B secretion, AlphaLISA, 16 h; active compounds read low. AID 743279; in the data active means activity change below about -50%; inconclusive means mostly about -30% to -49%
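THP-1 cells pretreated 1 hr with compounds (up to 57.5 uM final), then stimulated with LPS (250 ng/mL final) plus ATP (1.25 mM final); secreted IL-1B measured by AlphaLISA after 16 hr, decreased signal indicating inhibition.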
Large screens that a line does not name were inactive. Unless noted, the call rests on the fitted dose curve; in most records, active means well fitted curve in the direction sought with a large enough effect; inconclusive means small, poorly fitted or top-dose-only effect, or another doubt; inactive means no such curve, though single readings can be large; an effect the other way counts as inactive or inconclusive.

COc1ccc(Cl)cc1N/C(N)=N/c1nc(C)cc(=O)[nH]1	none
COc1ccc(C2=Nn3c(nnc3-c3ccccc3C)SC2)cc1OC	none (no result: CtBP-E1A inh, DT40 TDP1 no CPT, DT40 TDP1 CPT, Six1-Eya2 blk, IL1B secr inh)
O=C(NCc1ccccn1)C1CCC(=O)N(Cc2ccc(Cl)cc2)C1 (centres undefined)	none
CCN(CC)c1ccc(/C=N/N(c2ccccc2)c2ccccc2)c(O)c1	DT40 TDP1 no CPT inconclusive, DT40 TDP1 CPT inconclusive, Six1-Eya2 blk inconclusive
COc1ccc(-c2c(C)nn3c4c(cnc23)C(=O)CC(c2ccc(C)cc2)C4)cc1 (centres undefined)	none (no result: CtBP-E1A inh, Six1-Eya2 blk, IL1B secr inh)
CC(=O)Cc1cc2cc([N+](=O)[O-])ccc2oc1=O	none (no result: CtBP-E1A inh, TDP1 block)
COc1ccc(NC(=O)N(Cc2cc3cc(OC)ccc3[nH]c2=O)CC2CCCO2)cc1 (centres undefined)	DT40 TDP1 no CPT inconclusive, DT40 TDP1 CPT inconclusive
CC[C@]12c3[nH]c4cc(-c5ccco5)ccc4c3CCN1C(=O)[C@@H](CC(=O)NCCC1=CCCCC1)C[C@@H]2C(=O)N1CCN(C(=O)c2ccco2)CC1	DT40 TDP1 no CPT 18.4µM, DT40 TDP1 CPT 20.6µM, IL1B secr inh -63.9
CC[C@H](C)[C@H]1O[C@]2(CC[C@@H]1C)C[C@@H]1C[C@@H](C/C=C(\C)[C@@H](O[C@H]3C[C@H](OC)[C@@H](O[C@H]4C[C@H](OC)[C@@H](O)[C@H](C)O4)[C@H](C)O3)[C@@H](C)/C=C/C=C3\CO[C@@H]4[C@H](O)C(C)=C[C@@H](C(=O)O1)[C@]34O)O2	DT40 TDP1 no CPT inconclusive, DT40 TDP1 CPT 10.6µM (no result: CtBP-E1A inh, TDP1 block, Six1-Eya2 blk, IL1B secr inh)
Cc1ccc(Cn2nnc3c(=O)[nH]c(C4CCN(S(=O)(=O)c5ccc(C)cc5)CC4)nc32)cc1	DT40 TDP1 no CPT inconclusive, IL1B secr inh inconclusive
C/C(=N\NC(=O)c1c[nH]c2ccccc12)c1ccc(C)o1	CtBP-E1A inh -86, DT40 TDP1 CPT inconclusive, Six1-Eya2 blk -79
CCOC(=O)N1CCN(C(=O)c2nn(C)c3c2CSc2ccccc2-3)CC1	DT40 TDP1 no CPT 16.4µM, DT40 TDP1 CPT inconclusive (no result: TDP1 block)
COc1ccc(-n2cc(C(=O)NC(C)c3ccccc3)c3ccccc3c2=O)cc1 (centres undefined)	DT40 TDP1 no CPT inconclusive, DT40 TDP1 CPT 18µM (no result: CtBP-E1A inh, Six1-Eya2 blk, IL1B secr inh)
COc1ccc(C(=O)NCC(c2cccs2)N2CCc3ccccc32)cc1OC (centres undefined)	DT40 TDP1 no CPT 21µM, DT40 TDP1 CPT inconclusive
Cc1cc(NC(=O)C2(c3ccccc3)CCCC2)no1	DT40 TDP1 no CPT inconclusive
CC(C)(C)NCC(=Cc1ccccc1)C(=O)c1ccccc1	DT40 TDP1 no CPT 2.06µM, DT40 TDP1 CPT 2.06µM, IL1B secr inh -101.7 (no result: TDP1 block)
O=P(COCCCCCOCP(=O)(c1ccccc1)c1ccccc1)(c1ccccc1)c1ccccc1	DT40 TDP1 no CPT 18µM, DT40 TDP1 CPT 16µM, IL1B secr inh inconclusive
CCN(CC)c1ccc(NC(=O)c2ccco2)cc1	none
C=CCOC(=O)C(C#N)c1nc2ccccc2nc1N1CCC(C(=O)OCC)CC1 (centres undefined)	DT40 TDP1 no CPT 18.4µM, DT40 TDP1 CPT inconclusive
COC(=O)c1c(NC(=S)NN2CCOCC2)sc2c1CCCC2	DT40 TDP1 no CPT 14.6µM, DT40 TDP1 CPT inconclusive (no result: TDP1 block)
CCCc1cc(-c2[nH]ncc2-c2ccc3c(c2)OCCCO3)c(O)cc1OC	none (no result: CtBP-E1A inh, DT40 TDP1 no CPT, DT40 TDP1 CPT, Six1-Eya2 blk, IL1B secr inh)
C[N+](C)(C)C(Cc1ccccc1)C(=O)[O-] (centres undefined)	none (no result: TDP1 block)
CN1CCN(c2ccc(NC(=O)c3ccc(-c4ccc(Cl)cc4)o3)cc2)CC1	CtBP-E1A inh inconclusive, DT40 TDP1 no CPT 21µM, DT40 TDP1 CPT 16µM, IL1B secr inh -99
CN(C)c1cc(C(F)(F)F)nc(-c2ccccn2)n1	none
O=C(NCc1ccccc1C(F)(F)F)c1cccc2c1C(=O)c1ccc(N3CCOCC3)cc1S2(=O)=O	none
COc1cc(OC)cc(C(=O)N2CCCc3ccccc32)c1	DT40 TDP1 no CPT inconclusive, DT40 TDP1 CPT 16µM
CC(C)CCNC(=O)c1ccc(CSCc2cccc(F)c2)o1	DT40 TDP1 CPT inconclusive, IL1B secr inh -63
Cc1ccc(C)c(N2CCN(C(c3ccc(F)cc3)c3nnc(-c4ccccc4)o3)CC2)c1 (centres undefined)	DT40 TDP1 no CPT 15µM, DT40 TDP1 CPT inconclusive (no result: CtBP-E1A inh, Six1-Eya2 blk, IL1B secr inh)
O=C(c1ccc(-c2ccc(Cl)cc2)o1)N1CCN(S(=O)(=O)c2cccs2)CC1	DT40 TDP1 no CPT inconclusive, DT40 TDP1 CPT inconclusive (no result: CtBP-E1A inh)
Nn1c(SCc2ccc(Br)cc2)nnc1-c1cccnc1	none (no result: CtBP-E1A inh)
COc1ccc(NC(=O)c2sc3nc4c(cc3c2N)CN(Cc2ccccc2)CC4)cc1OC	none (no result: CtBP-E1A inh, Six1-Eya2 blk, IL1B secr inh)
CCOC(=O)N1CCN(S(=O)(=O)CCNC(=O)c2ccc(OC)cc2)CC1	none (no result: TDP1 block)
Cc1ccc(CNC(=O)c2cc(-c3ccc(C)cc3)nc3n[nH]c(-c4cccc([N+](=O)[O-])c4)c23)cc1	DT40 TDP1 no CPT inconclusive, DT40 TDP1 CPT 12µM (no result: CtBP-E1A inh, Six1-Eya2 blk, IL1B secr inh)
